Shown are actives, neighbours in structure and some others; about 6.3% of the full set was active somewhere.
A340 absorber = compound light absorbance at 340 nm, profiling panel, artefact control, biochemical, MLSMR library, data from PS, PMK, MK assays; compound absorbance at 340 nm, fold over control; fold change at 10 µM; 65,000 tested, under 10 active;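 active means at 10 µM dose, initial 340 nm absorbance at least 2 fold that of control wells; inactive means change under 2 fold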;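 further: initial absorbance extrapolated from kinetic A340 decline of NADH oxidation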
Autofluor 339 = intrinsic fluorescence of library compounds, ex339/em460 – biochemical, MLSMR library, data from DPM-DC assay, artefact control, profiling panel. compound autofluorescence, ex339/em460 nm, NADH buffer; stronger effect = higher value; 1 = no-compound wells, NADH background. fluorescence fold increase at 10 µM. 65,000 tested, 5.5% active;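 active means at 10 µM, mean starting fluorescence two-fold or more over control wells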;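 further: signal is the first read of a kinetic run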
PMK inhibit = S. pneumoniae PMK inhibitors, primary screen, biochemical, mevalonate pathway, pilot trial included; purified PMK, PK/LDH-coupled NADH absorbance 340 nm; AID 539, 2006; 65,000 tested, 0.49% active; phosphomevalonate kinase (Streptococcus pneumoniae D39); inhibition, % at 10 µM;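 active means top-ranked compounds by inhibition in the single 10 µM screen, taking a fixed number of the strongest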;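 further: 0% = full reaction with DMSO carrier and 100% = background rate without enzyme reaction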
NADH coupling = inhibitors of PK/LDH coupling enzymes, profiling panel, artefact control, biochemical, MLSMR library. 65,000 tested, 0.02% active. IC50, µM (doses to about 10 µM), for inactives: top-dose inhibition. coupled PK/LDH NADH assays, four targets;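 active means single-dose screening hits from any of four coupled enzyme assays that gave an IC50 when retested across doses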;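 further: the DPM-DC format reads NADH fluorescence rather than 340 nm absorbance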
Spn MK inh = S. pneumoniae MK inhibitors, primary screen, biochemical, PK/LDH-coupled NADH absorbance. 65,000 tested, 0.48% active. purified MK, PK/LDH-coupled NADH absorbance 340 nm. inhibition, % at 10 µM. mevalonate kinase [Streptococcus pneumoniae D39];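 active means ranked among the strongest by inhibition in the single 10 µM screen, a fixed top-ranked set picked for dose follow-up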
DPM-DC inhibit = S. pneumoniae DPM-DC inhibitors, primary screen, biochemical, PK/LDH-coupled NADH fluorescence | diphosphomevalonate decarboxylase (Streptococcus pneumoniae D39) | purified DPM-DC | calls only at 10 µM | 65,000 tested, 0.49% active | AID 556, 2006;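 active means the 320 compounds with the highest percent inhibition in the single-dose primary screen, excluding strongly autofluorescent ones, cut at about 32% in these data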;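 further: kinetic rate of NADH fluorescence loss reporting ADP formed by the decarboxylase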
* = called active by the depositor; i = inactive; . = no result given; + = active, no number.

SMILES	A340 absorber	Autofluor 339	PMK inhibit	NADH coupling	Spn MK inh	DPM-DC inhibit
COc1ccc(CNC(=O)C2COc3ccccc3O2)c(OC)c1 (stereo not given)	0.99	1.1	11	6%	6	i
C=COC(=O)CSc1nc(-c2cccs2)ccc1C#N	1.1	2.1*	0	3%	8	i
Cc1nc2oc(C(=O)c3ccccc3)c(N)c2c2c1COC(C)(C)C2	1.2	1.2	0	5%	6	i
Cc1cccc(OCC(=O)Nc2ccc(N3CCCC3)cc2)c1C	0.99	1	10	4%	5	i
CCOC(=O)c1cc2c(=O)n3ccccc3nc2n(CCCOC)c1=NC(=O)c1cccnc1	1.1	1.7	0	5%	8	i
CCN(CC)C(=O)C1CCCN(Cc2ccc(OC)c(C)c2C)C1 (stereo not given)	1.1	1.2	0	19%	56*	i
CN1C(=O)C2(N=c3ccccc3=N2)c2ccccc21	1.1	2.1*	4	3%	2	.
COc1ccccc1-n1c(SCC(=O)N2CCCCC2)nnc1-c1ccccc1O	1	1	27*	11%	5	i
COc1ccc(-n2ncc3c(N4CCC(C(N)=O)CC4)ncnc32)cc1	0.99	1.1	5	4%	7	i
CCC(c1nnnn1CCC(C)C)N1CCC(C(N)=O)CC1 (stereo not given)	0.97	1.1	12	5%	3	i
COn1c(SC2CCCCC2)nc2ccccc2c1=O	1	1.1	2	3%	6	i
Nc1c(C(=O)OCC2CCCO2)c2nc3ccccc3nc2n1C1CCCC1 (stereo not given)	1.1	3.8*	2	1%	0	.
CCOc1ccc(N2C(=O)CC(N3CCN(c4ccc(C(=O)c5ccncc5)cc4)CC3)C2=O)cc1 (stereo not given)	1.2	1	16	8%	3	i
CCC(C)NC(=O)C1CCN(c2nc(C)cc(C)n2)CC1 (stereo not given)	0.99	1.4	19	8%	0	i
O=C(Nc1ccc(-c2nc3ccccc3o2)c(O)c1)c1cc(-n2cnnc2)ccc1Cl	1.1	3.9*	6	9%	12	.
CN(C)c1ccc(CN2CCCCCC2)cc1	1	1	14	6%	3	i
COC(=O)c1ccc(Cn2nnc3c(sc4nc(N5CCOCC5)c5c(c43)CCCC5)c2=O)o1	1	1.1	6	4%	7	i
CCOC(=O)c1ccc(NC(=O)c2c(O)c3ccccc3n(C)c2=O)cc1	1.1	1.1	0	2%	7	i
Cc1cc(C)n(-c2c(F)c(F)c(CN3CCOCC3)c(F)c2F)n1	1	1.1	0	3%	8	i
CCOc1ccc2[nH]c3c(N4CCN(c5ccccn5)CC4)ncnc3c2c1	1	2.7*	2	3%	6	i
COc1ccccc1-c1cc(C(=O)Nc2ccc(F)cc2F)no1	1	2.1*	11	8%	12	i
COCCN1CC(O)=C(c2nc3ccccc3c(=O)[nH]2)C1=N	1.1	3.7*	0	4%	8	.
COc1ccc2[nH]c(=O)c(CN(C)C(=O)COc3ccccc3)cc2c1	1	3.4*	18	15%	11	.
CCOc1cc(CNc2ccc3[nH]c(=O)[nH]c3c2)ccc1OCC(=O)NC(C)(C)C	1.1	3.8*	3	7%	10	.
FC(F)(F)c1cccc(N2CCN(Cc3ccoc3)CC2)c1	1.1	1.1	12	21%	50*	i
SMILES	A340 absorber	Autofluor 339	PMK inhibit	NADH coupling	Spn MK inh	DPM-DC inhibit
COCc1cc(=O)n2[nH]c(-c3ccccc3)cc2n1	1.1	2.1*	2	3%	3	.
CC1CN(S(=O)(=O)c2cccc(C(=O)OCc3cc(=O)oc4cc(O)ccc34)c2)CC(C)O1 (stereo not given)	1	3.4*	8	3%	5	.
CCOc1ccc(C(=O)Nc2ccc(NC(=O)c3ccco3)c(Cl)c2)cc1Br	1.1	3*	11	4%	0	i
CC(=O)Nc1cccc(-c2csc(NCc3ccco3)n2)c1	0.98	1.1	14	10%	17	i
Cc1ccc(OCC(=O)Nc2ccc(O)c(-c3nc4ccccc4o3)c2)cc1	1.1	2	10	7%	3	.
Cc1cc(=O)oc(C)c1C(=O)NCCCN1CCN(c2ccccc2F)CC1	1.2	1	19	9%	9	i
Cc1cc(OCC(=O)N(C)C)c2c(-c3ccccc3)cc(=O)oc2c1	1.1	1.4	9	13%	7	i
Nc1nc(N2CCCCC2)nc2ccccc12	1.1	3.9*	8	9%	9	.
N#Cc1c(N)nc2c(c1-c1ccc3c(c1)OCO3)CCCCCC2	1.1	1.3	0	2%	2	i
Cc1cc(C)c2cc(CN(CCO)C(=O)Nc3ccc(F)cc3)c(=O)[nH]c2c1	1	1.2	6	5%	8	i
CN(C)c1oc(-c2ccccc2Cl)nc1C#N	1.1	2.7*	11	3%	5	i
CCOC(=O)CCCSc1nc2sc(C)c(C)c2c(=O)[nH]1	1.1	1.1	9	3%	1	i
O=C(O)C1CC=CCC1C(=O)N1CCN(c2nc(-c3ccccc3)c3ccccc3n2)CC1 (stereo not given)	1	2	2	9%	2	i
COc1ccc(C)cc1NS(=O)(=O)c1cccc2nonc12	1.1	1.1	2	4%	11	i
O=C(NCc1ccco1)C1CCCN(S(=O)(=O)c2cccc3cccnc23)C1 (stereo not given)	1	1	10	5%	4	i
O=C(c1oc2ccccc2c1CSCc1ccccc1)N1CCN(c2ncccn2)CC1	1	1	14	6%	0	i
CCOC(=O)C1=C(C)NC2=C(C(=O)CCC2)C1c1cccnc1 (stereo not given)	1.1	2.1*	8	10%	11	.
CCC(=O)N/C(N)=N/c1nc(C)c2cc(OC)ccc2n1	1	2.1*	1	1%	2	.
O=C(Nc1ccccc1)c1ccc2nc(-c3ccco3)c(-c3ccco3)nc2c1	1.1	2.6*	4	10%	16	i
CCOC(=O)CSC1=Nc2ccccc2C2=NC(CC(=O)NCc3ccccc3)C(=O)N12 (stereo not given)	1	3*	9	10%	9	i
Cc1ccc(-c2nc3cc(N)ccc3o2)c(C)c1	1	4*	0	3%	6	.
CN(C)CCCNc1oc(-c2ccccc2)nc1C#N	1.1	2.1*	5	5%	4	.
O=C(NC1CCCCCCC1)c1c(O)c2ccccc2[nH]c1=O	1.1	1.1	10	6%	6	i
